Here are results for 57 compounds from PubChem BioAssay AID1030 (National Center for Advancing Translational Sciences (NCATS), 2008).

Hit rate of the full screen: of about 220,000 compounds, about 16,000 (7.3%) were called active. About 25% were inconclusive and are not listed. The full list was thinned out, with actives kept by preference. Unmarked numbers belong to inactive results. Calls follow the shape of the dose curve; as a rule, active = well fitted inhibition curve with a large enough effect (not every such curve was filed as active); inconclusive = small, poorly fitted or top-dose-only effect, or another doubt; inactive = no such curve, though single readings can be large or run the other way.
Potency is read from the fitted curve at half-maximal effect.

Aldehyde dehydrogenase 1A1 (Homo sapiens), sequence (P00352 whole entry, looked up): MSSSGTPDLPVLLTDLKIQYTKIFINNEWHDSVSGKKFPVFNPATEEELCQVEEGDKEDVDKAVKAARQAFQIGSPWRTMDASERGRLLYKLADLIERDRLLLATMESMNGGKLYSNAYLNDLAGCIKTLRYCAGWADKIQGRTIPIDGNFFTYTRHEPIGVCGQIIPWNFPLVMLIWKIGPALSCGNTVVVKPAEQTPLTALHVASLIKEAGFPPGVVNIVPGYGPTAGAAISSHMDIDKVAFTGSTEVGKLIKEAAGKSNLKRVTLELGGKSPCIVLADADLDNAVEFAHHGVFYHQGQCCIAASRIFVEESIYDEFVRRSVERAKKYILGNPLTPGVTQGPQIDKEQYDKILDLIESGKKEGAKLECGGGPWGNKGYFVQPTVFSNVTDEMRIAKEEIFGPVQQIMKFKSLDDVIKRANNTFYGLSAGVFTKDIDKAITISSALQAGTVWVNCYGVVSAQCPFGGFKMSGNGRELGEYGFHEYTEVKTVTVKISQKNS

This assay concerns the target Aldehyde dehydrogenase 1A1 (Homo sapiens) (UniProt P00352). In words: qHTS Assay for Inhibitors of Aldehyde Dehydrogenase 1 (ALDH1A1).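 As to activity, negative = inhibition: plate controls were no enzyme wells and a reference inhibitor.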 The note with it: Purified ALDH1A1, NADH fluorescence, propionaldehyde substrate; series mostly up to 75.3 µM; activity, negative = inhibition: at the top concentration.
In the case of `Cc1ccc(-c2noc(CC(c3ccccc3)c3ccccc3)n2)cc1`, the “activity, negative = inhibition” value was -4.15%.
In the case of `N#CC1=C(SCc2ccccc2)NC(=O)C(C#N)C12CCCC2` (configuration not stated), the Potency is 3.98 µM (active).
On to `C[C@@H](O)c1nc2ccccc2n1N`, for which the “activity, negative = inhibition” value was 2.1%.
The same measure, in the same setting: next, `O=C(C1=C[C@H](C2CC2)C[C@H](OCc2ccc(CO)cc2)O1)N1CCN(Cc2ccccc2)CC1`: -3.33%; `CC(=O)N1CC(C)c2scc(C)[n+]2-c2ccccc21` (configuration not stated): 15.2%.
Take `Cc1cccc(C(=O)Nc2ccc3c(c2)C(=O)N(CC(C)C)C3=O)c1`: the Potency was 2.82 µM (active).
In the case of `Cc1ccc(CN2CCN(Cc3cccc(C)n3)CC2CCO)cc1` (configuration not stated), the “activity, negative = inhibition” value was -7.49%.
The same measure, in the same setting: next, `Nc1cc(=O)nc(SCc2ccccc2)n1Cc1ccco1`: 12.6%.
For `COc1ccc(/C=C/CN2CCN(Cc3ccc(C)cc3)C(CCO)C2)cc1` (configuration not stated), the “activity, negative = inhibition” value is -1.88%.
The same measure, in the same setting: to `CCO[C@@H]1OC(C(N)=O)=C[C@H](c2ccc(Br)cc2)[C@H]1CCCO` belongs 6.57%.
Turning to `N#Cc1ncc(C(F)(F)F)cc1Oc1cccnc1`, the “activity, negative = inhibition” value was 10.8%.
For `CCOC(=O)c1ccc(CS(=O)c2ccc(Cl)cc2)o1` (configuration not stated), the Potency was 2.82 µM (active).
Regarding `Cc1cc(C)cc(OCC(=O)O/N=C(\N)Cc2ccc([N+](=O)[O-])cc2)c1`, the Potency was 10 µM (active).
Turning to `CCSC1=C(C#N)C(=O)n2c1cc1c2CCCC1`, the Potency was 4.47 µM (active).
Consider `CCN1CCN(C(c2cccnc2)c2cc(Cl)c3cccnc3c2O)CC1` (configuration not stated), for which the Potency was 1.78 µM (active).
Turning to `O=C1/C(=C\Nc2ccccc2)CCN1c1ncccn1`, the Potency is 20 µM (active).
Regarding `Cc1cc2c(cc1C)[n+](C)cn2CC(O)COCC1CC=CCC1` (configuration not stated), the “activity, negative = inhibition” value was -2.51%.
Regarding `Cc1oc(-c2ccccc2Cl)[n+]([O-])c1C`, the Potency was 22.4 µM (active).
Regarding `Cc1ccc(C(=O)NC(=S)NCCN2CCOCC2)cc1`, the “activity, negative = inhibition” value is 5.75%.
Take `CC(C)NC(=O)NCCCCCCS(C)=O` (configuration not stated): the “activity, negative = inhibition” value is 0.942%.
Still for that read-out and setting: next, `O=C(NCCOc1ccccc1F)Nc1ccc(Br)cc1`: 8.09%; `COC(=O)c1ccc(NC(=O)C(C)N2C(=O)c3ccccc3C2=O)cc1` (configuration not stated): 3.93%; `Cc1ccccc1-n1c(C)cc(/C=C2\NC(=O)NC2=O)c1C`: 0.873%.
Same read-out and setting: next, `Cc1csc(/N=C/N(C)C)c1C#N`: -6.21%.
For the compound `O=C1C(c2[nH]c3ccccc3c2O)=Nc2ccccc21`, the Potency was 15.8 µM (active).
Turning to `CCc1cc2c(NC3CCCC3)ncnc2s1`, the “activity, negative = inhibition” value was -8.26%.
Still for that read-out and setting: to `COc1ccccc1NC(=O)c1ccc(C)s1` belongs -4.02%; to `COc1cccc(NC(=O)C(Sc2nnnn2C)c2ccccc2)c1` (configuration not stated), 5.1%.
Take `CCNC(=O)CN(c1ccc(C)cc1)S(=O)(=O)c1ccc(SC)cc1`: the Potency is 11.2 µM (active).
Regarding `C=C(C)C1CC=C(C)/C(=N/NC(=O)CCCNc2cccc(C)c2)C1` (configuration not stated), the “activity, negative = inhibition” value was -6.55%.
Still for that read-out and setting: next, `C[C@@H](C(=O)N1CCNCC1)n1cc(CCC(=O)O)nn1`: 0.0753%.
As to `COc1ccc(N2CCN(C(=O)CNC(=O)c3ccc(C(C)(C)C)cc3)CC2)cc1`, the “activity, negative = inhibition” value is -14.7%.
The same measure, in the same setting: next, `O=C(Nc1ccc(F)cc1)C1CCN(C(=O)c2ccc([N+](=O)[O-])cc2)CC1`: 0.407%.
As to `CC(C)(C)CN1CCNC(=O)C1CC(=O)NC1Cc2ccccc2C1` (configuration not stated), the “activity, negative = inhibition” value is -0.0338%.
Turning to `COc1ccc(F)cc1C(=O)C1CCCN(C(=O)CCc2ccccn2)C1` (configuration not stated), the “activity, negative = inhibition” value is -4.22%.
Consider `CCOc1c(CNCc2ccc(C(=O)O)cc2)cccc1OC`, for which the “activity, negative = inhibition” value is 4.84%.
Same read-out and setting: to `Cc1cccc(NS(=O)(=O)c2ccc(C)c(C(N)=O)c2)c1` belongs -7.93%; to `CC1CCN(S(=O)(=O)c2ccc(S(=O)(=O)NCc3cccnc3)cc2)CC1`, -2.72%; to `CCCNC(=S)N1CCCC(c2nc3ccccc3[nH]2)C1` (configuration not stated), 9.56%.
Take `O=[N+]([O-])c1ccc(Sc2n[nH]c(-c3ccco3)n2)nc1`: the “activity, negative = inhibition” value is 5.62%.
Same read-out and setting: next, `COC(=O)c1nc(NC(=O)c2ccc(C(C)(C)C)cc2)n[nH]1`: 3.87%.
Consider `C=CCn1c(COc2ccc(F)cc2)nnc1SCC(=O)Nc1cccc(S(N)(=O)=O)c1`, for which the “activity, negative = inhibition” value was -0.0485%.
Take `COc1ccc(/C=C(\NC(=O)c2ccc(OCC(C)C)cc2)C(=O)OCc2ccco2)cc1`: the “activity, negative = inhibition” value was -4.85%.
Still for that read-out and setting: to `O=C(N/N=C\c1ccc(Br)cc1)c1ccc(Cn2cccn2)o1` belongs 1.46%.
For the compound `O=C(COC(=O)CNC(=O)c1ccccc1F)NCC(F)(F)F`, the “activity, negative = inhibition” value is 0.995%.
As to `CC(=O)N1c2ccccc2N(Cc2ccc([N+](=O)[O-])cc2)C(=O)C1(C)C`, the “activity, negative = inhibition” value was 10.7%.
On to `COCCCNC(=S)NC(=O)c1ccc([N+](=O)[O-])cc1`, for which the Potency was 20 µM (active).
Take `CCCn1c(SCC(=O)Nc2ccc(C)c(S(=O)(=O)N3CCOCC3)c2)n[nH]c1=O`: the “activity, negative = inhibition” value is -6.54%.
Turning to `O=C(NC(=S)Nc1ccc2oc(=O)ccc2c1)c1ccc(-c2cccc(Cl)c2Cl)o1`, the Potency is 11.2 µM (active).
Consider `c1ccc2nc(C3=NCCN3)cnc2c1`, for which the “activity, negative = inhibition” value is -9.53%.
As for `CN(C)c1ccc(/C=N\S(=O)(=O)c2ccccc2)cc1`, the Potency is 0.708 µM (active).
For the compound `Cc1cccc(NC(=S)N2CCCC(c3nc4ccccc4[nH]3)C2)c1` (configuration not stated), the “activity, negative = inhibition” value is -4.99%.
The same measure, in the same setting: to `Cc1ccccc1NC(=O)NNC(=O)OC(C)(C)C` belongs -0.0746%; to `CCN=c1sc(C(=O)Nc2ccccc2)c(C)n1CC`, -2.58%; to `CCOC(=O)COc1cc(O)c2c(=O)cc(-c3ccccc3)oc2c1`, -1.95%.
In the case of `Cc1cc(CO)nn1-c1ccc([N+](=O)[O-])cc1`, the “activity, negative = inhibition” value is 4%.
Regarding `CC(CO)NCC12CC3CC(CC(C3)C1)C2` (configuration not stated), the “activity, negative = inhibition” value is 1.89%.
